Laboratory results from PubChem BioAssay (Tox21).
Inconclusive results are not listed. Entries that show only a call come without a potency. A number with no mark means an inactive call. Calls of active or inactive are those of the source. Calls come from the whole dose curve; as a rule, active = well fitted inhibition curve with a large enough effect in the repeat runs; inconclusive = weak or mixed curves, or effect the other way; inactive = no such curve, though single readings can be large or run the other way.

Biological target: Nuclear receptor subfamily 1 group I member 3 (Homo sapiens) (UniProt Q14994)
Test: qHTS assay to identify small molecule antagonists of the constitutive androstane receptor (CAR) signaling pathway (AID 1224838);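 note: HepG2 cells stably expressing hCAR with CYP2B6 luciferase reporter stimulated by CITCO; nearly all actives have a fitted effect of over 40% in size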
Conditions: HepG2-CYP2B6-hCAR luciferase, CITCO-stimulated, 24 h; series mostly up to 92.4 µM
From the text: U.S. Tox21 Program National Center for Advancing Translational Sciences [NCATS] NIH Chemical Genomics Center [NCGC] U.S. Environmental Protection Agency [EPA] National Institutes of Environmental Health Sciences [NIEHS] National Toxicology Program [NTP] U.S. Food and Drug Administration [FDA] Tox21 Assay Overview: The constitutive androstane receptor (CAR) is a nuclear receptor which regulates multiple drug metabolizing enzymes (DMEs) and transporters. Activating CAR will generally increase the transcription and subsequent translation of CYP2B6 and CYP3A4. These two DMEs represent about 50% of the drug metabolizing potential in the body. When CAR is deactivated, the metabolizing potential in the body will decrease, subsequently increasing the toxicity in the body or lowering the therapeutic potential of a pro-drug. Recently, there have also been studies performed indicating CARs role in energy metabolism and cancer therapy. Therefore, inhibiting CARs activity could have a potential effect on diabetes and cancer. Identifying environmental toxins and compounds which modulate CAR, through the use of the Tox21 10K compound collection, will be an important step in determining the toxicity and potential therapeutic effects these factors will have on the human body.
Tox21 Assay Protocol Summary: A double-stable (hCAR and CYP2B6-2.2kb) transfected cell line, derived from human hepatoma (HepG2) cells, was utilized for the duration of the quantitative high-throughput screens. The HepG2-CYP2B6-hCAR cells suspended in DMEM culture medium supplemented with 10% FBS, 5 ug/mL blasticidin, 0.5 mg/mL geneticin, 100 U/mL penicillin and 100 ug/mL streptomycin were dispensed at 2500 cells/4 uL/well in 1536-well white solid bottom plates using a Multidrop Combi. After the assay plates were incubated at 37 C/5% CO2 for 4 hrs, 23 nL of compounds at 15 concentrations (from 5-48 columns) or positive control (from 1 to 4 columns) were transferred to the assay plates using a Pintool station. One uL of CITCO, was added using a Flying Reagent Dispenser to generate a final concentration of 50 nM CITCO inside each well. After a 24 hr incubation period at 37 C/5% CO2, four uL of ONE-Glo reagent was added into the assay plates using a Flying Reagent Dispenser. After a 30 min incubation period at room temperature, the luminescence intensity in the assay plates was measured using a ViewLux plate reader.
Potency is the fitted concentration of half-maximal effect.

Nuclear receptor subfamily 1 group I member 3 (Homo sapiens), sequence (Q14994 whole entry, looked up): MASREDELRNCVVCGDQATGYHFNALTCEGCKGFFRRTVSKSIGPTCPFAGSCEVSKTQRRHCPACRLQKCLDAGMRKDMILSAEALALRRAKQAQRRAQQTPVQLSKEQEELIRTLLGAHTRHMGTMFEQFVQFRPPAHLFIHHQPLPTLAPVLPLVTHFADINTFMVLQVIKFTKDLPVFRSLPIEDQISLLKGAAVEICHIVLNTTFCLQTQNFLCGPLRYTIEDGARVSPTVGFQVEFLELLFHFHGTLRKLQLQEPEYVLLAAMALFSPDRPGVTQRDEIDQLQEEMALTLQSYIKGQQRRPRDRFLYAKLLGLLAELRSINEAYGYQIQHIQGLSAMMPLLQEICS

Compound	Potency	activity, negative = inhibition
O=[N+]([O-])c1cc[n+]([O-])cc1	43.3 µM (active)	
CC(=O)OCCc1ccccc1	inactive	
CN(c1nccc(=O)[nH]1)C1CCN(c2nc3ccccc3n2Cc2ccc(F)cc2)CC1	inactive	
Cc1occc1S	inactive	
Cc1cccc(OCCOc2cccc(C)c2)c1	inactive	
Cc1ccc(C)o1	inactive	
CC1=CC(=O)/C(=C(/C)O)C(=O)O1	inactive	
O=S1(=O)c2cccc3cccc(c23)N1CCCN1CCN(c2ccc(F)cc2)CC1	inactive	
CC1CCc2cc(F)cc3c(=O)c(C(=O)O)cn1c23 (stereo not given)	inactive	
NC(=S)N/N=C/c1cccnc1	inactive	
CCCCOC(=O)c1ccccc1C(=O)OCC(CC)CCCC (stereo not given)	inactive	
O=C(C(=O)c1ccc(Br)cc1)c1ccc(Br)cc1		0.195% [at 19 µM]
N#CCCNCCC#N	inactive	
CN(C)CCCOc1nn(Cc2ccccc2)c2ccccc12	inactive	
NCCCOCCOCCOCCCN	inactive	
CC(Cc1cccc(C(F)(F)F)c1)NCCOC(=O)c1ccccc1 (stereo not given)	inactive	
O=C(c1ccc(O)cc1)c1ccc(O)cc1	inactive	
COc1ccccc1OC(=O)Oc1ccccc1OC	inactive	
O=C(O)/C=C/c1cnc[nH]1	inactive	
Cc1nc2ccccc2n1Cc1ccc(Cl)cc1	inactive	

Compound	Potency	activity, negative = inhibition
C=C(C)C(=O)OC(C)C	inactive	
C[C@H](CCC(=O)O)[C@H]1CC[C@H]2[C@@H]3[C@H](O)C[C@@H]4C[C@H](O)CC[C@]4(C)[C@H]3CC[C@]12C	inactive	
Cn1c(N)nc2nc[nH]c2c1=O	48 µM (active)	
O=C(O)c1cccc(N(Cc2cccnc2)c2ccc(OC(F)F)c(OC(F)F)c2)c1	inactive	
CCc1nn(C2CCCCC2)c2cc(C3(C#N)CCC(C(=O)O)CC3)ccc12 (stereo not given)	inactive	
CC/C(=C\C(=N/O)C(N)=O)C(C)[N+](=O)[O-] (stereo not given)	inactive	
CCOC(=O)[C@H](CCc1ccccc1)N[C@H]1CCc2ccccc2N(CC(=O)O)C1=O	inactive	
COC(=O)C(C)=O	inactive	
CC(=O)c1c(C)c([N+](=O)[O-])c(C(C)(C)C)c([N+](=O)[O-])c1C	inactive	
CCC(=O)OC(C)(C)C1CC=C(C)CC1 (stereo not given)	inactive	
CC[C@H](C)[C@H](N)C(=O)O	inactive	
CC(=O)NCCCS(=O)(=O)O	inactive	
N#Cc1cc2ccccc2c2ccccc12	inactive	
Oc1ccc2c(c1)OCO2	inactive	
CCCC[C@H]1CN(CC2CCOCC2)C(=O)OC12CCN(C1(C)CCN(C(=O)c3c(C)ncnc3C)CC1)CC2	inactive	
CCCCC(CC)(CO)CO	inactive	
c1ccc(CNCc2ccccc2)cc1	inactive	
CCOC(=S)SSC(=S)OCC	inactive	
CCN(CC)C(C)=O	inactive	
O=C=NC1CCC(CC2CCC(N=C=O)CC2)CC1 (stereo not given)	inactive	
